# High-throughput results (PubChem)
# Hits are enriched below; roughly 19% of the tested compounds scored in any of these assays.
# DT40 TDP1 no CPT: qHTS for Inhibitors of human tyrosyl-DNA phosphodiesterase 1 (TDP1): qHTS in cells in absence of CPT; DT40 Tdp1-/- hTDP1 cells, no CPT, ATP luminescence, 48 h; Potency, µM (top dose mostly 46.2 µM), inactives show top-dose activity change, negative = growth inhibition, most hits filed as inhibitors; 15% of 420,000 active; AID 686978, 2013; also: nearly all actives have a fitted effect of over 55% in size
#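 Chicken DT40 Tdp1-/- cells stably complemented with human TDP1 were seeded at 400 cells/well with DMSO in place of 20 nM camptothecin. After compound pinning, cells grew at least 48 hr at 37 °C; viability read by CellTiter-Glo luminescence.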
# KB-3-1 tox: kills parental KB-3-1 adenocarcinoma cells | 1.4% of 400,000 active | Potency, µM (highest dose often 46.1 µM), most hits filed as cytotoxic | KB-3-1 viability, CellTiter-Glo ATP luminescence, 72 h; also: nearly all actives have a fitted effect of over 60% in size
#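 Multi-concentration cytotoxicity screen in KB-3-1 cells grown in DMEM lacking phenol red with 10% FBS. After 72 h at 37 °C with compound, ATP-dependent luminescence was recorded.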
# HT1080-NT tox: kills 2HG-producing HT-1080-NT fibrosarcoma cells | HT-1080-NT fibrosarcoma viability, CellTiter-Glo ATP luminescence, 48 h | Potency, µM (highest dose often 46.1 µM), inactives show at the highest dose activity, negative = less viability, usual class: cytotoxic | 1.6% of 360,000 active;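 also: NT is the 2HG producing partner of a matched IDH1 knockdown line; 0% = DMSO-treated cells and -100% = media-only wells without cells; nearly all actives have a fitted effect of over 55% in size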
#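 HT-1080-NT fibrosarcoma cells (2HG-overproducing), 750 cells/well in RPMI with 5% FBS, dosed after 2 h and incubated 48 h at 37C. CellTiter-Glo luminescence normalized to DMSO and no-cell wells; concentration-response curves fitted and classed.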
# HT1080 IDH1KD tx: HT-1080 IDH1 knockdown cell toxicity (counter line). AID 686971. Potency, µM (top dose mostly 46.1 µM), for inactives: at the highest dose activity, negative = toxicity, most hits filed as cytotoxic. 2% of 360,000 active. HT-1080 IDH1 knockdown viability, ATP luminescence, 48 h;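 also: 0% = DMSO wells and -100% = cell-free medium wells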
#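 CellTiter-Glo luminescence after 48 h compound exposure at 37 degrees C of IDH1-knockdown HT-1080 cells in 5% FBS RPMI. %Activity scaled between DMSO wells and cell-free media wells, with curves fitted and assigned curve classes.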
# KB-V1 MDR tox: KB-V1 MDR subline cytotoxicity. KB-V1 MDR cells viability, CellTiter-Glo, 72 h. 3.4% of 400,000 active. Potency, µM (doses to about 46.1 µM), hits mostly cytotoxic; also: nearly all actives have a fitted effect of over 60% in size
#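 Compound-treated KB-V1 multidrug-resistant cells, 72 h, 37 degrees C; viability by CellTiter-Glo. Fitted qHTS curves give the values.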
# TDP1 cell CPT: DT40-hTDP1 cell growth loss with CPT | 12% of 420,000 active | chicken DT40 Tdp1-/-;hTDP1 cells + 20 nM CPT, ATP luminescence, 48 h | AID 686979 | Potency, µM (doses to about 46.2 µM), without a hit: at the highest dose activity change, negative = growth inhibition, most hits filed as inhibitors; also: nearly all actives have a fitted effect of over 55% in size
#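 Chicken DT40 Tdp1-/- cells stably complemented with human TDP1 were seeded at 400 cells/well in medium containing 20 nM camptothecin, exposed to pin-transferred compounds, and grown at 37 °C for at least 48 hr. Viability was read as ATP luminescence.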
# Active calls of the source: *; i = inactive; ? = inconclusive; . = not tested or not shown; [ ] = another dose, or the depositor's remark. Calls follow the shape of the dose curve; as a rule, active = well fitted curve in the direction sought with a large enough effect; inconclusive = small, poorly fitted or top-dose-only effect, or another doubt; inactive = no such curve, though single readings can be large; an effect the other way counts as inactive or inconclusive. Unless noted, % is scaled to controls: 0 for no effect and ±100 for the full control effect; potency is read from the fitted curve at half-maximal effect.
SMILES,DT40 TDP1 no CPT,KB-3-1 tox,HT1080-NT tox,HT1080 IDH1KD tx,KB-V1 MDR tox,TDP1 cell CPT
Cc1ccc(NC(=O)c2cnccn2)cc1S(=O)(=O)N1CCCCCC1,23.1µM*,i,-4.7%,-13.5%,?,?
COc1ccc(OC)c(C(c2nnnn2CCc2ccccc2)N2CCN(c3ccccc3)CC2)c1 (stereo unspecified),35.5µM*,i,1.2%,3.1%,i,?
COC(=O)c1cc2c(cc1NC(=O)c1cnn(-c3ccc(C)cc3)c1-n1cccc1)OCO2,-4.5%,.,.,.,.,-8.0%
COc1cc(C(=O)OCC(=O)Nc2sccc2C(N)=O)cc(OC)c1OC,3.66µM*,16.4µM*,?,7.31µM*,?,4.61µM*
O=S(=O)(c1cccs1)N1CCN(CC(O)COc2cc(Cl)ccc2Cl)CC1 (stereo unspecified),23.1µM*,?,-25.4%,?,8.2µM*,?
O=C(Nc1cccc(C(F)(F)F)c1)c1cccc2c(-c3cccnc3)coc12,?,i,-2.9%,-16.8%,i,?
COc1ccccc1/C=N/Nc1cc(C)nc2ccc(C)cc12,-25.1%,i,1.1%,-0.6%,i,?
COC(=O)c1cc(Cl)ccc1NCC(N)c1ccccc1 (stereo unspecified),?,i,20.6µM*,18.4µM*,i,18.4µM*
COc1cc2c(c(OC)c1OC)-c1ccc(SC)c(=O)cc1C(NC(=O)C(F)(F)F)CC2 (stereo unspecified),0.0184µM*,0.0517µM*,0.0092µM*,0.0065µM*,0.13µM*,0.092µM*
Cc1ccc(-n2c(Cc3cccs3)nnc2SCC(=O)Nc2ccc(F)c(F)c2)cc1,-17.7%,i,-11.2%[9.24 µM],11.2µM*,i,-10.3%
Cc1cccc(C(=O)N(Cc2nc3ccccc3c(=O)[nH]2)C2CCCC2)c1,25.9µM*,i,-19.2%,-22.8%,?,?
Cn1c(=O)cc(OCC(=O)NCCCN2CCN(c3ccccc3F)CC2)c2ccccc21,?,i,2.2%,3.7%,?,?
CC(C)c1onc(C(=O)NCCc2ccccc2)c1[N+](=O)[O-],?,i,?,?,i,20.6µM*
CCS(=O)(=O)N1CCC(n2c(C(F)(F)F)nc3cccnc32)CC1,?,i,.,.,i,?
CC1(C(=O)NS(=O)(=O)c2ccccc2Cl)CCN1C(=O)Cc1ccc(Cl)cc1Cl (stereo unspecified),-2.1%,i,-2.6%,-2.6%,i,4.9%
Cc1ccc(C2(C)NC(=O)N(CC(=O)N3CCc4ccccc43)C2=O)cc1 (stereo unspecified),-23.9%,i,-9.9%,-2.0%,?,-28.2%
CCNc1nc(NC(C)(C)C)nc(N2CCCC2)n1,?,?,-9.2%,?,?,18.4µM*
Cc1ccc(C)c(Nc2nc(N)c3ccccc3n2)c1,18.4µM*,?,-10.4%,-21.4%,i,?
CCNC(=O)CC1C(=O)N(c2ccc(F)cc2)C(=O)N1Cc1ccc(OC)c(OC)c1 (stereo unspecified),?,i,.,.,i,-10.0%
CC(Oc1ccc(Cl)cc1)C(=O)NCCN1C(=O)S/C(=C\c2cccnc2)C1=O (stereo unspecified),18.4µM*,i,2.1%,-1.7%,?,20.6µM*
CCN(CC)c1ccc(-c2nnc(SCC(=O)Nc3ccccc3C#N)n2-c2ccccc2)cc1,18.4µM*,?,-23.2%,-22.9%,i,18.4µM*
Cc1ccc(NC(=O)c2nc(S(=O)(=O)Cc3ccccc3F)ncc2Cl)cc1,0.891µM*,i,.,.,?,1.26µM*
CC(=O)Nc1c(O)n(C)c2ccccc12,-12.3%,i,8.0%,-2.9%,i,-5.5%
